The values below come from PubChem BioAssay.

The nature of assay [1]: growth inhibition of DIPG glioma cells, dose response, cell-based, SU-DIPG-XVII, MIPE5.0, CellTiter-Glo, qHTS (AID 1347060; cut-off not given, nearly all actives have AC50 up to about 26 µM;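 on AC50: cells exposed to compound for 48 hours before viability readout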). The note with it: SU-DIPG-XVII viability, CellTiter-Glo ATP luminescence.
The nature of assay [2]: viability loss in pontine glioma line – cell-based, SU-DIPG-XXV, MIPE5.0, CellTiter-Glo, qHTS, dose response (AID 1347065; cut-off not given, nearly all actives have AC50 up to about 26 µM;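 further: cells exposed to compound for 48 hours before ATP readout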). The note with it: CellTiter-Glo ATP luminescence.
A short description of assay [3]: JHH-DIPG-1 glioma cell viability, MIPE5.0 library, CellTiter-Glo luminescence, qHTS (AID 1347067; cut-off not given, nearly all actives have AC50 up to about 26 µM;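 further: cells exposed to compound for 48 hours before readout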). The conditions noted are these: JHH-DIPG-1 glioma viability, CellTiter-Glo ATP luminescence.
The nature of assay [4]: SU-DIPG-XXV glioma cell viability, MIPE5.0 library, qHTS (AID 1347068; cut-off not given, nearly all actives have IC50 up to about 30 µM;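 on IC50: cells exposed to compound for 48 hours before viability readout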).
Assay [5] can be described thus: sensitizers of A549 cells to miR-34 induction, primary screen, imaging, A549 dox-inducible miR-34, nuclei and caspase counts (AID 1347080;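 active means compounds whose cell count with miR-34 switched on is under 0.7 times the count with it off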). The note with it: A549 miR-34 inducible, Hoechst nuclei count, 48 h.
Assay [6] can be described thus: modifiers of HSF1 nuclear foci, imaging, Selleck Cancer Library (AID 1347162; in the data active means plate-normalised HSF1 focus index below about 0.46). The conditions noted are these: human cells, at 10 µM; SSMD: measured here: HSF1 foci SSMD mean; cell count: measured here: cell number; plate-normalised HSF1 focus index: stronger effect = lower value.
Assay [7] can be described thus: survival rescue of mitochondrial mutant cells in low glucose, primary screen, MELAS cybrids, Rieske KO mouse fibroblasts, CellTiter-Glo (AID 1508586;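 active means mean z-score across replicates of 1.96 or higher in either the MELAS or the Rieske mutant cell line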;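 further: z relative to plate mean and SD of compound and empty wells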).
Assay [8] is described as follows: ovarian cancer cell viability with rucaparib, profiling panel, oncology-focused library, rucaparib conditional (AID 1508598). The conditions noted are these: patient-derived ovarian cancer cells, CellTiter-Glo viability, 144 h, stronger effect = lower value.

Inconclusive results are not listed. The source made the active and inactive calls.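 How the source made its calls, unless noted: active means normalized viability below 100% at a tested concentration; inactive means the rest.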

As to `COc1c(C)cc(NC(=O)c2nn(Cc3ccc(F)cc3)c3c2CN(C(=O)c2ccc[nH]2)C[C@]3(C)C(N)=O)cc1C`, the result in assay [1], in assay [2] and in assay [3] was inactive.
For the compound `CCn1c(=O)c(-c2ccc(Cl)cc2Cl)cc2cnc(Nc3ccc(N4CCNCC4)c(F)c3)nc21`, the AC50 in assay [1] and in assay [2] was 0.59 µM (active) in each case. For the same compound, the compound was called inactive in assay [3] and in assay [4].
Consider `CC(C)(C)Sc1c(CC(C)(C)C(=O)O)n(Cc2ccc(Cl)cc2)c2ccc(OCc3ccc4ccccc4n3)cc12`, for which the values for the AC50 in assay [1], in assay [2] and in assay [3] were 20.9 µM (active), 20.9 µM (active) and 18.6 µM (active), respectively. Besides, in assay [4], the outcome was inactive.
Regarding `Cn1nccc1Nc1nccc(-c2cc3c(s2)C(C)(C)N(CCN2CCOCC2)C3=O)n1`, the half-maximal activity concentration (AC50) was 5.25 µM (active) in assay [1], 10.5 µM (active) in assay [2] and 2.09 µM (active) in assay [3]. In addition, the result in assay [4] was inactive.
Turning to `COC(=O)c1ccc([C@H]2c3[nH]c4ccccc4c3C[C@H](C(=O)OC)N2C(=O)CCl)cc1`, the concentration at half-maximal activity (AC50) was 13.2 µM (active) in assay [1], 5.25 µM (active) in assay [2] and 2.35 µM (active) in assay [3]. The IC50 in assay [4] is 14.8 µM (active).
For the compound `CCC(CC)CC1(C(=O)Nc2ccccc2SC(=O)C(C)C)CCCCC1`, the compound was called inactive in assay [1], in assay [2], in assay [3] and in assay [4]. Also, the fold change was 0.89 (inactive) in assay [5] (stronger effect = lower value, cell number ratio, induced over uninduced) and 0.858 in assay [5] (measured here: relative caspase fold change +Dox/-Dox). Besides, the cell count in assay [5] (measured here: total cells with miR-34 induction, stronger effect = lower value) is 9550; in assay [5] (measured here: total cells without miR-34 induction), 10700; in assay [6], 6890. Besides, the SSMD in assay [6] turned out to be 1.84. For the same compound, the plate-normalised HSF1 focus index in assay [6] was 1.09 (inactive). For the same compound, the z-score is -0.325 (inactive) in assay [7] (MELAS cybrid survival, CellTiter-Glo 48 h, stronger effect = higher value) and 1.25 in assay [7] (Rieske KO mouse fibroblast survival, CellTiter-Glo 72 h). Further, the viability was 115% (inactive) in assay [8] (at 0.000305 µM, OCI-C5x cells, with rucaparib 10 µM, 100% = cells with rucaparib alone); 112% (inactive) in assay [8] (at 0.000305 µM, OCI-C5x cells, without rucaparib); 92.5% (active) in assay [8] (at 0.000305 µM, OCI-P5x cells, with rucaparib 20 µM, 100% = cells with rucaparib alone); 91.2% (active) in assay [8] (at 0.000305 µM, OCI-P5x cells, without rucaparib); 109% (inactive) in assay [8] (at 0.00122 µM, OCI-C5x cells, with rucaparib 10 µM, 100% = cells with rucaparib alone); 105% (inactive) in assay [8] (at 0.00122 µM, OCI-C5x cells, without rucaparib). Also, the viability in assay [8] (at 0.00122 µM, OCI-P5x cells, with rucaparib 20 µM, 100% = cells with rucaparib alone) was 97.3% (active); in assay [8] (at 0.00122 µM, OCI-P5x cells, without rucaparib), 96% (active); in assay [8] (at 0.00488 µM, OCI-C5x cells, with rucaparib 10 µM, 100% = cells with rucaparib alone), 111% (inactive); in assay [8] (at 0.00488 µM, OCI-C5x cells, without rucaparib), 114% (inactive); in assay [8] (at 0.00488 µM, OCI-P5x cells, with rucaparib 20 µM, 100% = cells with rucaparib alone), 101% (inactive); in assay [8] (at 0.00488 µM, OCI-P5x cells, without rucaparib), 99.6% (active). Also, the viability in assay [8] (at 0.0195 µM, OCI-C5x cells, with rucaparib 10 µM, 100% = cells with rucaparib alone) is 127% (inactive); in assay [8] (at 0.0195 µM, OCI-C5x cells, without rucaparib), 110% (inactive); in assay [8] (at 0.0195 µM, OCI-P5x cells, with rucaparib 20 µM, 100% = cells with rucaparib alone) it was 104% (inactive); in assay [8] (at 0.0195 µM, OCI-P5x cells, without rucaparib), 108% (inactive); in assay [8] (at 0.0781 µM, OCI-C5x cells, with rucaparib 10 µM, 100% = cells with rucaparib alone) it was 110% (inactive); in assay [8] (at 0.0781 µM, OCI-C5x cells, without rucaparib), 115% (inactive). Also, the viability in assay [8] (at 0.0781 µM, OCI-P5x cells, with rucaparib 20 µM, 100% = cells with rucaparib alone) was 104% (inactive); in assay [8] (at 0.0781 µM, OCI-P5x cells, without rucaparib), 103% (inactive); in assay [8] (at 0.313 µM, OCI-C5x cells, with rucaparib 10 µM, 100% = cells with rucaparib alone), 99.9% (active); in assay [8] (at 0.313 µM, OCI-C5x cells, without rucaparib), 121% (inactive); in assay [8] (at 0.313 µM, OCI-P5x cells, with rucaparib 20 µM, 100% = cells with rucaparib alone) it was 107% (inactive); in assay [8] (at 0.313 µM, OCI-P5x cells, without rucaparib), 103% (inactive). Besides, the viability in assay [8] (at 1.25 µM, OCI-C5x cells, with rucaparib 10 µM, 100% = cells with rucaparib alone) is 113% (inactive); in assay [8] (at 1.25 µM, OCI-C5x cells, without rucaparib), 126% (inactive); in assay [8] (at 1.25 µM, OCI-P5x cells, with rucaparib 20 µM, 100% = cells with rucaparib alone) it was 107% (inactive); in assay [8] (at 1.25 µM, OCI-P5x cells, without rucaparib), 102% (inactive); in assay [8] (at 5 µM, OCI-C5x cells, with rucaparib 10 µM, 100% = cells with rucaparib alone) it was 110% (inactive); in assay [8] (at 5 µM, OCI-C5x cells, without rucaparib), 120% (inactive). Moreover, the viability in assay [8] (at 5 µM, OCI-P5x cells, with rucaparib 20 µM, 100% = cells with rucaparib alone) is 103% (inactive); in assay [8] (at 5 µM, OCI-P5x cells, without rucaparib), 108% (inactive).
Consider `CNc1nc(C)nc(N[C@H]2CCC[C@@H](C(=O)NCc3ccc(C#N)cc3C(F)(F)F)C2)n1`, for which the result in assay [1], in assay [2], in assay [3] and in assay [4] was inactive.
